# High-throughput results from PubChem.
# Rows were chosen to be rich in hits. Some 0.51% of all compounds tested hit in one or more screens of this group.
# Vif-A3G inh – blocks the Vif interaction with human APOBEC3G; HeLa A3G-eYFP + Vif (tagged APOBEC3G with the HIV-1 protein that degrades it), YFP fluorescence, overnight; Potency, µM (doses to about 46.1 µM), for the others: at the top dose activity, negative = active, actives largely listed as inhibitors; 410,000 compounds, 0.076% hits; note: % is set by controls: 0 for no effect and ±100 for the full control effect; nearly all actives have a fitted effect of over 60% in size
# Target sequence (Q9HC16 whole entry, looked up): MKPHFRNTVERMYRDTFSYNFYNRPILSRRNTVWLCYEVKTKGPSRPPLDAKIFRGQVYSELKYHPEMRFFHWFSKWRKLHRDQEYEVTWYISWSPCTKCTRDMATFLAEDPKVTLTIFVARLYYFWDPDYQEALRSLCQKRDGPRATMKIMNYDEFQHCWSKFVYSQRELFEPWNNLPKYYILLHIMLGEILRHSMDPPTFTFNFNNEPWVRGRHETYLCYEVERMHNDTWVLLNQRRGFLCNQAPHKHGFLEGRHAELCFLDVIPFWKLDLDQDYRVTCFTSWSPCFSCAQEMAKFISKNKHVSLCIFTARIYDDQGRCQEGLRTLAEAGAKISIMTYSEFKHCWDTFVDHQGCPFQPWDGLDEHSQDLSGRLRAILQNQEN
#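 Read-out is eYFP fluorescence (Ex 488/Em 500-530) from Vif-expressing HeLa A3G-eYFP cells; more signal means A3G escaped Vif-mediated degradation. Cells plated overnight, compound pinned in, incubated overnight at 37 deg C.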
# Epigenetic reg – epigenetic control regulation, reporter derepression | murine LDR cells, GFP reporter derepression, 30 h | Potency, µM (series often up to 53.9 µM), for inactives: at the highest dose GFP activation, hits mostly activators | 280,000 compounds, 0.2% hits | AID 1865; note: % of control where 0% means no effect; nearly all actives have a fitted effect of over 60% in size
#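 Derepression of a silenced CMV-GFP reporter in murine LDR cells is scored by enumerating GFP-positive cells with a laser-scanning microplate cytometer after 30 hours of treatment at 37 C.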
# PINK1 expr mod – modulators of PINK1 expression; PINK1 immunofluorescence, high-content cytometry, 24 h; Potency, µM (titrated, usually from 76.6 µM), inactives show at the top dose activation (PINK1 increase), hits mostly activators; 410,000 compounds, 0.2% hits; active = well fitted activation curve with a large enough effect; inconclusive = small, poorly fitted or top-dose-only effect; cell line not stated here; note: % of control where 0% means no effect; nearly all actives have a fitted effect of over 65% in size
#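 Readout is PINK1 immunofluorescence, quantified alongside mitochondrial, cell and nuclear markers by laser-scanning microplate cytometry. Cells from a stable line were exposed to compound titrations (5 concentrations) for 24 hours, with CCCP controls.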
# Vif-A3F inh – blocks the Vif interaction with APOBEC3F; AID 602313; HeLa A3F-eYFP + Vif (tagged APOBEC3F with the HIV-1 protein that degrades it), YFP fluorescence increase; Potency, µM (highest dose often 46.1 µM), for inactives: at the top dose activity, negative = active; 390,000 compounds, 0.2% hits; note: % of control where 0% means no effect; nearly all actives have a fitted effect of over 65% in size
#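 Fluorescence increase (Ex 488/Em 500-530) after overnight compound treatment at 37 deg C flags inhibition of Vif-driven A3F-eYFP loss in stable HeLa A3F-eYFP/Vif cells seeded overnight beforehand.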
# Active calls of the source: *; i = inactive; ? = inconclusive; / = no result given. Unless noted, calls come from the whole dose curve; as a rule, active = well fitted curve in the direction sought with a large enough effect; inconclusive = small, poorly fitted or top-dose-only effect, or another doubt; inactive = no such curve, though single readings can be large; an effect the other way counts as inactive or inconclusive. Potency is the fitted concentration of half-maximal effect.
SMILES,Vif-A3G inh,Epigenetic reg,PINK1 expr mod,Vif-A3F inh
CCc1ccc(Oc2nc3c(C)cccn3c(=O)c2/C=C(\C#N)c2nc3ccccc3[nH]2)cc1,-1%,11µM*,?,-29%
O=C(O)C(c1ccccc1)N1C(=O)c2cccc3cccc(c23)C1=O (stereo not drawn),0%,/,1%,2%
N#Cc1c(C(F)(F)F)cc(-c2ccc(F)cc2)nc1SCC(=O)O,1%,0%,-1%,2%
COC(=O)[C@H]1[C@H]2C[C@@H]3c4[nH]c5cc(OC)ccc5c4CCN3C[C@H]2C[C@@H](OC(=O)c2cc(OC)c(OC)c(OC)c2)[C@@H]1OC,-13%,22µM*,6%,?
Cc1ccccc1OC1(C)CCN(Cc2ccc(-c3ccccn3)cc2)C1 (stereo not drawn),0%,/,?,/
c1ccc2c(N3CCCCC3)nc(N3CCCCC3)nc2c1,0%,4%,?,3%
O=c1oc(/C=C/c2ccc([N+](=O)[O-])s2)nc2ccccc12,-18%,/,40µM*,28µM*
CSc1nsc(/C=C/Nc2ccc(Cl)cc2)c1C#N,?,?,17%,?
Cc1ccc([N+](=O)[O-])cc1S(=O)(=O)Nc1cccc(S(=O)(=O)Nc2ccccc2C(=O)O)c1,-1%,/,0%,1%
CC/C(=N/Nc1cccc(Cl)c1)c1cnnc(SC)n1,-5%,?,20µM*,?
CCN1C(=O)c2cccc3c(NC(=O)c4ccc5c(c4)OCCO5)ccc1c23,0%,22µM*,?,?
COc1ccnc(CSC(N)=Nc2ccccc2C(F)(F)F)c1,-1%,-1%,-1%,6%
COc1ccc2[nH]cc(/C=C/c3cc[n+](C)cc3)c2c1,11µM*,/,?,13µM*
CCN(CC)c1ccc(/C=C(/C#N)c2nc3ccc(C)cc3[nH]2)c(OC(C)C)c1,?,5µM*,?,-2%
CN(C)c1ncc2nc(-c3ccc(F)cc3)c(=O)n(-c3ccccc3)c2n1,/,/,14%,/
NN=C1c2ccccc2C(=O)C1C(=O)C(c1ccccc1)c1ccccc1 (stereo not drawn),11µM*,/,0%,i
CC1(C)SC(=S)N(/N=C/c2ccccc2)C1N(O)C(=O)Nc1ccc([N+](=O)[O-])cc1 (stereo not drawn),0%,-1%,32µM*,9%
COc1ccc(Nc2sc(C(=O)c3ccc(Cl)cc3)c(N)c2C(=O)Nc2ccccc2OC)cc1,-7%,4%,16µM*,2%
CC(C)c1ccc(C2C(C#N)=C(N)N3C(=C2C#N)Sc2ccccc23)cc1 (stereo not drawn),/,20µM*,/,/
CC(=O)Nc1ccc(OCc2cccc([N+](=O)[O-])c2)cc1,-1%,4%,6%,0%
COc1ccc(-c2cc(-c3ccccc3)nc(=O)[nH]2)cc1,0%,3%,1%,-12%
CSc1nsc(/C=C/Nc2ccc(F)cc2)c1C#N,?,10µM*,0%,22µM*
COc1cc(/C=C(\C#N)c2nc3ccccc3[nH]2)ccc1OCc1ccccc1F,?,13%,?,22µM*
Cc1cccc(CNC(=O)Nc2nnc([C@@H]3C[C@H](O)[C@@H](CO)O3)s2)c1,-2%,/,1%,/
Cc1ccc(-c2nc3ccccc3c(=O)n2N)cc1,6%,/,0%,-10%
SMILES,Vif-A3G inh,Epigenetic reg,PINK1 expr mod,Vif-A3F inh
CCOc1ccc(NC(=O)Cn2cc(S(=O)(=O)NC)c(S(=O)(=O)NC)c2)cc1,2%,1%,1%,0%
Cc1ccc(C)c(NC(=O)c2ccccc2NS(=O)(=O)c2cc([N+](=O)[O-])ccc2C)c1,7%,2%,8.9µM*,-1%
CC(C)c1ccc(C2CC(=O)N3CN(C)CSC3=C2C#N)cc1 (stereo not drawn),2%,-1%,-1%,-12%
CC(=O)Nc1ccc(Nc2c3c4c(cccc4n(C)c2=O)C(=O)c2ccccc2-3)cc1,-12%,3%,?,8.9µM*
Cc1ccc(NC(=O)c2ccccc2NS(=O)(=O)c2ccc(F)cc2)cc1S(=O)(=O)N1CCCCC1,-6%,-2%,11µM*,3%
Nc1cccc(C(=O)OCC(=O)c2ccccc2)c1,4%,-1%,0%,-17%
COc1ccc2[nH]cc(C(=O)CN3CCN(C/C=C/c4ccccc4)CC3)c2c1,/,10µM*,/,/
CN(C)S(=O)(=O)c1ccc2c(c1)C(=O)c1cc(S(=O)(=O)N(C)C)ccc1CC2,1%,/,2%,4%
O=C(NCC1CCCCC1)c1ccc(Cl)c(S(=O)(=O)N2CCOCC2)c1,-1%,/,2%,7%
